This note sets out measurements from PubChem BioAssay.

A short description of test [1]: HepG2 liver cancer cell viability effects, profiling panel, resazurin fluorescence, 24 h, PK04 Diversity Set (AID 1172). Note: test concentration not given here. The note with it: higher = more signal.
Test [2] in a line: basal S. cerevisiae growth modulation, no modifier, primary screen, OD600, strain BY4716, 24 h, basal condition (AID 1173). The settings on record: OD600, 24 h, higher = more signal, called active from +8 up or from −8 down.
The nature of test [3]: MM1S myeloma cell viability, profiling panel, resazurin fluorescence, basal, 24 h, PK04 Diversity Set (AID 1174).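 Note: MM1S multiple myeloma cell line; test concentration not given here.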 The note with it: higher = more signal, called active from +8 up or from −8 down. In general terms: Resazurin is reduced to fluorescent resorufin, in cell work by metabolically active cells.
Test [4] has as its target Dihydroorotate dehydrogenase (quinone), mitochondrial (Plasmodium falciparum (isolate 3D7)) (UniProt Q08210). In words: PfDHODH enzyme inhibitors, primary screen, biochemical, C-terminal His tag, absorbance 600 nm (AID 1175).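 Note: recombinant parasite enzyme with a five histidine tag at its C terminus; test concentration not given here.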 The note with it: DCIP absorbance 600 nm, higher = more signal, called active from +8 up or from −8 down.
Test [5] can be described thus: P. aeruginosa biofilm formation inhibitors, primary screen, strain PAO1, LB-PBS medium, absorbance 600 nm (AID 1176). Note: test concentration not given here. The note with it: P. aeruginosa PAO1 growth/biofilm, A600, 12 h; higher = more signal.
Test [6] can be described thus: S. cerevisiae RM11-1a growth modifiers, primary screen, strain RM11-1a, OD600, basal, 24 h (AID 1177).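 Note: cultures grown under basal conditions with no added stressor; test concentration not given here.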 The note with it: OD600, 24 h, higher = more signal, called active from +8 up or from −8 down.
Test [7] is described as follows: E. coli acrAB mutant growth effects, primary screen, E. coli filamentation inducers, strain DRC39, OD650, 24 h (AID 1178).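 Note: growth measured as culture turbidity by optical density at 650 nm; test concentration not given here.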 The note with it: higher = more signal, called active from +8 up or from −8 down.
The nature of test [8]: E. coli acrAB mutant growth effects, primary screen, E. coli filamentation inducers, strain DRC39, OD650, 48 h (AID 1179).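 Note: screen aims at cell division blockers that make cells filament.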 The note with it: E. coli DRC39 delta-acrAB growth, higher = more signal, called active from +8 up or from −8 down.
Test [9] in a line: RPMI8226 myeloma cell viability, profiling panel, resazurin fluorescence, basal, 24 h, PK04 Diversity Set (AID 1180).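 Note: RPMI8826 multiple myeloma cell line at 5000 cells per well; test concentration not given here.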 The settings on record: higher = more signal.
The target of test [10] is E3 ubiquitin-protein ligase XIAP (Homo sapiens) (UniProt P98170). The test can be described thus: XIAP binders, primary screen, biophysical, small-molecule microarray, fluorescence 635 nm (AID 1181).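 Note: score merges 667 nm emission and signal to noise over triplicate slides.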 The settings on record: small-molecule microarray binding, higher = more signal.

The source made the active and inactive calls. Unless noted, the rule behind the calls is not given here.

Dihydroorotate dehydrogenase (quinone), mitochondrial (Plasmodium falciparum (isolate 3D7)), sequence (Q08210 whole entry, looked up): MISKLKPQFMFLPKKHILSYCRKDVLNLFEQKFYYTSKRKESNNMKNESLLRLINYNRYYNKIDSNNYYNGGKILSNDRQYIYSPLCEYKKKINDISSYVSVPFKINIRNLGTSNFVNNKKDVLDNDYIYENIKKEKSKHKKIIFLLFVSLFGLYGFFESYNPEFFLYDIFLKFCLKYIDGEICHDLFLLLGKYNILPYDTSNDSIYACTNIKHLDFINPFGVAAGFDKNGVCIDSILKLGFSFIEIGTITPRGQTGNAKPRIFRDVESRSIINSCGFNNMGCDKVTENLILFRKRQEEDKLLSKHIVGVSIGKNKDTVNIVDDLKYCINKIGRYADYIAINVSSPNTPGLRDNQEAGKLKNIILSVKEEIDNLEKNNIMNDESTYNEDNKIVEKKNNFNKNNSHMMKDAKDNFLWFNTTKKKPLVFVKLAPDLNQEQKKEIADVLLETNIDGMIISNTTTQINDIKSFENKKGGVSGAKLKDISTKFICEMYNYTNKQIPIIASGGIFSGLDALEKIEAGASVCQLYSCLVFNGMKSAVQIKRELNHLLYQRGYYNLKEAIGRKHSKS
E3 ubiquitin-protein ligase XIAP (Homo sapiens), sequence (P98170 whole entry, looked up): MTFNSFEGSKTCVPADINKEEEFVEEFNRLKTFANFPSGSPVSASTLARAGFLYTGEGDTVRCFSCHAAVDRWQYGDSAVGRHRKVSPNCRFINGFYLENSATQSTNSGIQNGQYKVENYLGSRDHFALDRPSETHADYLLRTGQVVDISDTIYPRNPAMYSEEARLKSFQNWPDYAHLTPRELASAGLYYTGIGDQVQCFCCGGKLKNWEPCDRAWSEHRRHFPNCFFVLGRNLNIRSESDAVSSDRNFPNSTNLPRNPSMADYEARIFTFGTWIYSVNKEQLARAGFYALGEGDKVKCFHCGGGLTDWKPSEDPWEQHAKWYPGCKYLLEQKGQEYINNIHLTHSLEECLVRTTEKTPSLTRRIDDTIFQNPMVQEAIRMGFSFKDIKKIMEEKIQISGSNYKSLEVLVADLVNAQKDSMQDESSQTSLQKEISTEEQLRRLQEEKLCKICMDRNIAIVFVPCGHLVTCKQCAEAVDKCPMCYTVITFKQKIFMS

Take `CCc1cc2c(nc1CC)CCN(CCC(C)=NO[C@@H]1O[C@H](COC(C)=O)[C@@H](OC(C)=O)[C@H](OC(C)=O)[C@H]1OC(C)=O)C2`: the z-score in test [1] was -0.11; in [2], -0.334 (inactive); in [3] it was 0.164 (inactive); in test [5], -0.585 (inactive); in [6], -0.567 (inactive); in test [7] it was -1.25 (inactive). In addition, the z-score was -1.82 (inactive) in test [8] and -0.387 in test [9]. Further, the composite z-score in test [4] was -2.7 (inactive); in [10] it was 0.0825.
As for `CC1(C)O[C@H]2O[C@H]([C@H](O)CON=C3[C@H]4CCn5c(=O)n(-c6ccccc6)c(=O)n5[C@H]4[C@H](O)[C@@H]4O[C@H]34)[C@H](O)[C@H]2O1`, the z-score was -0.294 in test [1]; -0.139 (inactive) in test [2]; 0.159 (inactive) in [3]; 0.593 (inactive) in [5]; -0.894 (inactive) in test [6]; 0.483 (inactive) in test [7]. For the same molecule, the z-score in test [8] was -0.516 (inactive); in test [9] it was 0.343. Moreover, the composite z-score was -0.327 (inactive) in test [4] and -0.0767 in test [10].
Regarding `O=C1C=C[C@@H](O)[C@@H]2[C@@H]3C(=O)N(Cc4ccccc4)C(=O)[C@@H]3CC[C@@H]12`, the z-score in test [1] was -0.178; in [2], -0.459 (inactive); in test [3], 0.183 (inactive); in test [5] it was 0.647 (inactive); in test [6], -0.83 (inactive); in [7] it was 0.479 (inactive). For the same molecule, the z-score in test [8] is 0.116 (inactive); in test [9], -0.242. For the same molecule, the results for the composite z-score in [4] and in test [10] were -0.136 (inactive) and -0.0566, respectively.
`CC(CCN1CCCCc2nc(C)c(C)cc21)=NO[C@H](C)c1cn([C@@H]2COC[C@H]2O)nn1`: the z-score in test [1] is 0.404; in [2], 1.62 (inactive); in test [3], -1.64 (inactive); in test [5], -0.561 (inactive); in test [6] it was 0.811 (inactive); in [7], 0.715 (inactive). For the same molecule, the z-score was 0.821 (inactive) in test [8] and -0.256 in test [9]. The composite z-score in test [4] is -0.21 (inactive); in test [10] it was 0.256.
For the molecule `C[C@@H]1CC[C@H]2C(=O)O[C@@H](COc3ccc(C(C)(C)C)cc3)CN2[C@H]1c1ccc(Br)cc1`, the z-score in test [1] was 0.7; in test [2], -0.481 (inactive); in test [3] it was 0.385 (inactive); in test [5], 0.11 (inactive); in test [6], -0.0191 (inactive); in [7], -0.578 (inactive). Also, the values for the z-score in test [8] and in [9] were -0.423 (inactive) and 0.749, respectively. The composite z-score in test [4] is 0.444 (inactive); in [10], -0.327.
As for `CON=C(C)CCN1CCCc2nc(C)c(C)cc21`, the z-score in [1] was -0.183; in [2] it was -0.899 (inactive); in test [3], -0.136 (inactive); in test [5] it was 0.0981 (inactive); in test [6], -0.1 (inactive); in test [7], 0.213 (inactive). Also, the values for the z-score in test [8] and in test [9] were -1.7 (inactive) and -0.22, respectively. For the same molecule, the composite z-score is -0.329 (inactive) in [4] and 0.346 in test [10].
With `COC(=O)[C@H](C)NC(=O)CCC1CC(OC(=O)NCc2cccc3ccccc23)CC2(CCCC(COC(=O)NCc3ccccc3)O2)O1` (stereo not given in full), the z-score in [1] was 2.27; in [2], -0.79 (inactive); in [3] it was 1.18 (inactive); in [5] it was -0.376 (inactive); in test [6], 0.136 (inactive); in test [7], -0.221 (inactive). The z-score in [8] is 0.324 (inactive); in [9] it was 1.42. For the same molecule, the composite z-score is 0.0095 (inactive) in [4] and -0.123 in test [10].
As for `CC(C)CON=C1[C@H]2CCn3c(=O)n(C)c(=O)n3[C@H]2[C@H](O)[C@@H]2O[C@H]12`, the z-score in [1] was -0.423; in test [2] it was 0.0789 (inactive); in [3], 0.0226 (inactive); in [5], -0.425 (inactive); in [6] it was -0.353 (inactive); in test [7], -0.0374 (inactive). The z-score in [8] was -0.0718 (inactive); in [9], -0.347. The figures for the composite z-score in [4] and in [10] were -0.764 (inactive) and -0.117, respectively.
`CCOC(=O)CCN1C(=O)[C@H]2[C@H]3[C@H](O)[C@H](O)CC(=NOCC(C)C)[C@@H]3CC[C@H]2C1=O`: the z-score was -0.452 in [1]; -0.824 (inactive) in test [2]; -0.665 (inactive) in [3]; 0.377 (inactive) in [5]; -0.992 (inactive) in [6]; -0.268 (inactive) in test [7]. Further, the z-score in [8] is -0.321 (inactive); in test [9], -0.889. Further, the composite z-score is -0.449 (inactive) in test [4] and 0.0819 in test [10].
Regarding `CCOC(=O)CCN1C(=O)[C@H]2[C@H]3[C@H](O)[C@H](O)CC(=NOCC=C(C)CCC=C(C)C)[C@H]3CC[C@H]2C1=O`, the z-score in test [1] was -0.51; in test [2], 0.398 (inactive); in test [3], -0.524 (inactive); in [5] it was 0.128 (inactive); in test [6] it was 0.0725 (inactive); in test [7], 0.614 (inactive). For the same molecule, the z-score in test [8] was 0.846 (inactive); in [9] it was -0.764. The figures for the composite z-score in [4] and in test [10] were -0.0222 (inactive) and 0.0223, respectively.
As to `CON=C(C)CCN1CCCCc2nc(C)c(C)cc21`, the z-score in test [1] is -0.18; in test [2], -0.571 (inactive); in [3], 0.183 (inactive); in test [5] it was 0.323 (inactive); in test [6] it was -0.11 (inactive); in test [7] it was 0.852 (inactive). Besides, the results for the z-score in [8] and in [9] were -0.78 (inactive) and 0.6, respectively. Moreover, the values for the composite z-score in test [4] and in test [10] were -1.07 (inactive) and 0.496, respectively.
Turning to `CC(=O)OC[C@H]1O[C@H](CC=NO[C@@H](C)c2cc(-c3c(C)cc(C)cc3C)no2)C=C[C@@H]1OC(C)=O`, the z-score in test [1] was -0.583; in test [2], 0.493 (inactive); in [3], -0.523 (inactive); in [5], -1.17 (inactive); in test [6], 0.142 (inactive); in [7] it was 0.165 (inactive). Moreover, the z-score was 0.105 (inactive) in test [8] and 0.138 in test [9]. In addition, the composite z-score in test [4] was 0.272 (inactive); in [10], -0.126.
Regarding `CC(C)=NOC(C)CN1CCCCc2nc(C)c(C)cc21` (stereo not given), the z-score was -0.724 in test [1]; 0.0416 (inactive) in [2]; -0.408 (inactive) in [3]; 0.547 (inactive) in test [5]; 0.113 (inactive) in test [6]; 0.668 (inactive) in [7]. Moreover, the z-score in test [8] was -0.562 (inactive); in test [9], -0.491. For the same molecule, the values for the composite z-score in test [4] and in [10] were -0.241 (inactive) and 0.111, respectively.
